Compound activity deposited in PubChem by National Center for Advancing Translational Sciences (NCATS).
Only some compounds are listed: those with a hit (about 12% of all), similar ones and a draw of the others.
FMDV antiviral = blocks foot and mouth disease virus. 410,000 compounds, 1.2% hits. FMDV antiviral cell-based qHTS. Potency, µM (titrated, usually from 57.9 µM), for the others: at the highest dose activity change, negative = inhibition, most hits filed as inhibitors; calls by dose curve; tested in HEK293T cells; note: read-out not given here; potency is the fitted concentration of half-maximal effect; % is set by controls: 0 for no effect and ±100 for the full control effect; nearly all actives have a fitted effect of over 45% in size
CHX counter = counter-screen hit for Shiga toxin inhibitors, cycloheximide; max response, %; 300,000 compounds, 12% hits; AID 2314; cell reporter, cycloheximide protein synthesis inhibition counterscreen; in the data active = max response mostly above about 13%, no sharp cut-off; inactive = mostly below about 14%; note: read at 38.3 µM for the half of the compounds with a filed dose; 0% is about no effect
Sm TGR block = S. mansoni TGR enzyme inhibition; Q962Y6; purified TGR, DTNB reduction, TNB absorbance 405 nm; Potency, µM (titrated, usually from 114 µM), inactives show at the highest dose activity change, negative = inhibition, hits mostly inhibitors; 360,000 compounds, 3% hits; AID 485364; active = well fitted inhibition curve with a large enough effect; inconclusive = small, poorly fitted or top-dose-only effect; inactive = no such curve, though single readings can be large or run the other way; note: potency is the fitted concentration of half-maximal effect; % is set by controls: 0 for no effect and ±100 for the full control effect; nearly all actives have a fitted effect of over 60% in size
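First, TGR (20 nM dispensed) and NADPH were mixed with compound. Second, a 15 min room-temperature incubation followed. Third, further NADPH and then DTNB were added to start the reaction. Finally, TNB absorbance was monitored kinetically.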
Shiga inhibitor = inhibitors of Shiga toxin in Vero cells. Vero cells, Shiga toxin protein synthesis inhibition reporter. inhibition, % at 38.7 µM. 290,000 compounds, 9.2% hits. AID 2315; in the data active = inhibition mostly above about 28%, no sharp cut-off; inactive = mostly below about 43%; note: 0% is about no effect
The depositor's hits bear a star; i = inactive; ? = inconclusive; . = no result given; [ ] = another dose, or the depositor's remark.

SMILES	FMDV antiviral	CHX counter	Sm TGR block	Shiga inhibitor
CC1=C(c2ccc(C)cc2)S(=O)(=O)N(Cc2ccc(C(=O)NCc3cccc(C)c3)cc2)C1=O	?	.	-2%	.
COc1cc(/C=C(\C#N)c2ccccn2)ccc1OCc1ccc(Cl)cc1	-9%	8	-1%	38
CC(C)c1ccc(CNc2ccc(N3CCOCC3)cc2)cc1	-11%	20	-11%	26
CC1CN(S(=O)(=O)c2cccc(-c3cn4ccccc4n3)c2)CC(C)O1 (stereo not given)	.	19	6%	-21
CCOc1ccccc1CNC(=O)c1cc2c(=O)n(Cc3ccccc3)ccc2nc1C	?	.	-9%	.
C=CCn1cccc(C(=O)Nc2ccc(SC)cc2)c1=O	-10%	53*	3%	93*
O=C(NCc1ccc(F)cc1)c1ccc2oc(=O)n(Cc3ccccc3)c2c1	-28%	.	4%	.
COc1ccc(Nc2ccc([N+](=O)[O-])cn2)cc1	63%	37*	-1%	38*
COc1ccc2nc3sc(C(=O)N4CCN(c5ccccc5)CC4)cc3cc2c1	21%	.	9%	.
COC(=O)c1ccccc1NC(=O)c1ccc(-c2ccc(Br)cc2)o1	?	9	-22%	8
ClC(/C=N/n1cnnc1)=C/c1ccccc1	?	1	?	6
C=CCNC(=S)N/N=C(\C)c1ccc(OC)cc1	-6%	7	-27%	-1
COc1cccc(NC(=O)C2CCN(c3ncccn3)CC2)c1	29%	11*	0%	25*
CCc1ccc(NC(=O)Cn2c(=O)n(CCCC(=O)NCCc3ccc(OC)c(OC)c3)c(=O)c3ccccc32)cc1	-24%	.	10%	.
CCCCCC/C=C1\CC(C(=O)OCC)Oc2ccccc21 (stereo not given) (tested in a mixture with another compound)	.	3	.	i
Cc1nc(NCCCn2ccnc2)c2oc3ccccc3c2n1	-19%	16*	3%	33
COC(=O)c1c(OCc2ccccn2)cc(=O)n2c1CCN(C(=O)c1n[nH]c3c1CCCC3)CC2	-11%	.	.	.
COc1cc(CN(C(=O)c2ccc(Cl)cc2)C2CCS(=O)(=O)C2)cc(OC)c1OC (stereo not given)	-2%	.	18%	.
CCOC(=O)C1CCN(c2c(C(=O)c3ccc(C)cc3)cnc3ccc(F)cc23)CC1	?	.	12%	.
CC(=NCc1ccncc1)C1=C(O)c2ccccc2C1=O	.	18*	-5%	76*
O=C1/C(=C\c2cc(Br)cc(Br)c2O)SC(=S)N1Cc1ccccc1	?	-4	40µM*	-5
COc1ccc(S(=O)(=O)Cc2ccc(C(=O)N3CC(C)CC(C)C3)o2)cc1 (stereo not given)	-11%	-1	?	-4
Fc1ccc(-c2cn3cc(Cc4ccccc4)sc3n2)cc1	13µM*	.	-5%	.
N/C(=N\OC(=O)C12CC3CC(CC(C3)C1)C2)c1cccnc1	.	19*	-9%	17
Clc1ccccc1-c1nc2ccccc2[nH]1	22%	53*	8%	81*
SMILES	FMDV antiviral	CHX counter	Sm TGR block	Shiga inhibitor
COC(=O)c1c(C)sc(-c2c(-c3cccc(Cl)c3)[nH]c3c2c(=O)[nH]c(=O)n3C)c1O	?	.	0%	.
CCC(C)c1ccc(NC(=O)CC(C)=O)cc1 (stereo not given)	27%	21*	0%	14
Cc1ccc(-c2ccc(CCC(=O)O)n2-c2cccc(C(=O)O)c2)cc1	9%	71*	13µM*	152*
Cc1cccc(NC(=O)NCCn2c(=O)oc3ccc(C)cc32)c1	-2%	.	1%	.
CC(=O)N1CCN(c2ccc(NC(=O)c3ccccc3C)cc2)CC1	1%	10*	-26%	4
Cc1cc(OCc2cc(C(=O)N(C)CCOc3ccccc3)no2)cc(C)c1Cl	-13%	-2	12%	-5
Cc1nn(Cc2ccccc2)c(Cl)c1C(=O)O	-6%	-3	11%	-22
COc1cc(NS(=O)(=O)c2ccc(NC(=O)c3ccco3)cc2)nc(OC)n1	25%	-2	6%	-2
COc1nnc(-c2ccccc2)s1	25%	15	2%	41*
O=C(O)c1cc(C2CC2)nn1-c1ccccc1	-7%	-1	-24%	-10
CCOc1ccc2nc(SCC(=O)Nc3ccc4c(c3)OCCO4)[nH]c2c1	-9%	17	7%	29
O=[N+]([O-])c1ccc(/C=N/NC(=S)Nc2ccccc2)o1	-4%	23*	?	48*
COc1ccc(C)cc1NC(=O)CN1C(=O)CCc2cc(S(=O)(=O)N3CCOCC3)ccc21	2%	.	-2%	.
Cc1cnc(-n2ncc(C(=O)NCc3ccncc3)c2C(C)C)nc1-c1ccc(F)cc1	-21%	.	.	.
CN(C)c1cc[n+](CC(=O)Nc2c(Cl)cc(Cl)cc2Cl)cc1	-9%	-8	40µM*	-6
CNC(=O)CSc1nnc(-c2cccnc2)n1-c1ccc(C)cc1	-12%	-4	.	-1
Cn1c(SCc2nc(-c3ccc(Cl)cc3)no2)nnc1-c1cccs1	0%	10	1%	22
O=C(O)c1ccc(-n2cccn2)c([N+](=O)[O-])c1	-13%	-4	.	-10
COc1cccc2cc(C(=O)OCC(=O)NCc3ccc4c(c3)OCO4)c(=O)oc12	24%	38*	-4%	67*
CCc1ccc(NC(=O)Nc2cnccn2)cc1	57%	47*	1%	102*
Nc1ccc(Oc2ccccc2-c2ccccc2)cc1	7.9µM*	.	.	.
CNC(=O)c1ccsc1NC(=O)c1ccccc1	26%	25*	4%	16*
O=C(/C=C/c1ccc([N+](=O)[O-])cc1)NCc1cccs1	-13%	38*	4%	13*
Cc1ccc(NC(=O)CN(C)C(=O)Cn2ncc(Cl)c(Cl)c2=O)cc1	0%	-9	?	-32
Cn1c(=O)n(C)c2cc(CNCc3ccc(C(=O)O)cc3)ccc21	-1%	.	1%	.
SMILES	FMDV antiviral	CHX counter	Sm TGR block	Shiga inhibitor
CCC(C)N1CCN(C(=O)C2CCN(S(=O)(=O)c3c(C)noc3/C=C/c3ccco3)CC2)CC1 (stereo not given)	-13%	-3	45µM*	15
CCCCN(CC)CCNC(=O)CCn1cnc2onc(-c3ccc(F)cc3)c2c1=O	-16%	.	3%	.
C=CCc1c(C)nc(-c2ccccc2)nc1N/N=C(\C)c1ccccc1	-4%	12*	-11%	21
COc1cccc2cc(-c3nc(Nc4cccc(C)c4)sc3C)c(=O)oc12	16%	.	-10%	.
CC(C)(C)c1ccc(C(=O)c2c[nH]c(C(=O)O)c2)cc1	-24%	29*	-9%	36
CC(=O)c1cccc(NC(=S)N2CCN(S(=O)(=O)c3ccccc3)CC2)c1	31%	9.7*	?	50
O=C(Cn1nc(-c2ccco2)ccc1=O)Nc1cc(C(F)(F)F)ccc1Cl	-7%	16	50µM*	25
COc1cc(/C=N/N2C(=O)C3C4C=CC(CC4)C3C2=O)ccc1O (stereo not given)	45%	42	0%	57*
CCCS(=O)(=O)c1ncc(Cl)c(C(=O)Nc2ccc(S(=O)(=O)Nc3ncccn3)cc2)n1	-10%	10	13µM*	17
NS(=O)(=O)c1ccc(NC(=O)Nc2ccc(S(N)(=O)=O)cc2)cc1	-16%	-1	-26%	1
CCc1cc(C(c2cccc(OC)c2)N2CCOCC2)c(NC(=O)c2ccccc2)s1 (stereo not given)	-25%	38*	?	61
